# HT1080NT lethal – kills 2HG-producing HT-1080-NT fibrosarcoma cells; AID 686970; 360,000 compounds, 1.6% hits; HT-1080-NT fibrosarcoma viability, CellTiter-Glo ATP luminescence, 48 h; Potency, µM (highest dose often 46.1 µM), for inactives: at the highest dose activity, negative = less viability, most hits filed as cytotoxic;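 further: NT is the 2HG producing partner of a matched IDH1 knockdown line; potency means the concentration at half of the fitted maximal effect; 0% = DMSO-treated cells and -100% = media-only wells without cells; nearly all actives have a fitted effect of over 55% in size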
#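 HT-1080-NT fibrosarcoma cells (2HG-overproducing), 750 cells/well in RPMI with 5% FBS, dosed after 2 h and incubated 48 h at 37C. CellTiter-Glo luminescence normalized to DMSO and no-cell wells; concentration-response curves fitted and classed.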
# ELG1 repair inh – ELG1-dependent DNA repair inhibition | HEK293T ELG1-luciferase reporter, luminescence, 16 h; DNA damage induced by 5-fluorouridine | Potency, µM (series often up to 46.1 µM), without a hit: top-dose activity change, negative = inhibition, hits mostly inhibitors | 330,000 compounds, 2.3% hits | AID 504467; further: potency means the concentration at half of the fitted maximal effect; nearly all actives have a fitted effect of over 55% in size
#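 Luminescence from the luciferase reporter, measured 30 min after ONE-Glo reagent at room temperature, was the read-out. Beforehand, 2,000 cells per well were exposed for 16 hr at 37 °C to 5-fluorouridine together with compound or vehicle.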
# TDP1 cell noCPT – qHTS for Inhibitors of human tyrosyl-DNA phosphodiesterase 1 (TDP1): qHTS in cells in absence of CPT | Potency, µM (doses to about 46.2 µM), without a hit: at the top dose activity change, negative = growth inhibition, most hits filed as inhibitors | DT40 Tdp1-/- hTDP1 cells, no CPT, ATP luminescence, 48 h | 420,000 compounds, 15% hits; further: potency means the concentration at half of the fitted maximal effect; nearly all actives have a fitted effect of over 55% in size
#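 Chicken DT40 Tdp1-/- cells complemented with human TDP1, screened without camptothecin (DMSO vehicle only), 400 cells/well. Compounds pin-transferred, cells incubated at 37 °C for at least 48 hr. Growth read as ATP-dependent luminescence (CellTiter-Glo, 30 min at RT).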
# DT40 TDP1 CPT – DT40-hTDP1 cell growth loss with CPT | chicken DT40 Tdp1-/-;hTDP1 cells + 20 nM CPT, ATP luminescence, 48 h | Potency, µM (top dose mostly 46.2 µM), without a hit: at the top dose activity change, negative = growth inhibition, actives largely listed as inhibitors | 420,000 compounds, 12% hits | AID 686979; further: potency means the concentration at half of the fitted maximal effect; nearly all actives have a fitted effect of over 55% in size
#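 Chicken DT40 Tdp1-/- cells stably complemented with human TDP1 were seeded at 400 cells/well in medium containing 20 nM camptothecin, exposed to pin-transferred compounds, and grown at 37 °C for at least 48 hr. Viability was read as ATP luminescence.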
# HT1080 IDH1KD tx – kills HT-1080 cells with IDH1 knockdown. 360,000 compounds, 2% hits. Potency, µM (doses to about 46.1 µM), for inactives: top-dose activity, negative = toxicity, actives largely listed as cytotoxic. AID 686971. HT-1080 IDH1 knockdown viability, ATP luminescence, 48 h;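 further: potency means the concentration at half of the fitted maximal effect; 0% = DMSO wells and -100% = cell-free medium wells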
#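 After a 2 h attachment period, IDH1KD HT-1080 cells took pin-transferred compound for 48 h at 37 °C; ATP-based luminescence after 10 min room-temperature reagent incubation reported viability.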
# IL1B secr inh – inflammasome signaling inhibition, IL-1 beta readout; THP-1 LPS/ATP IL-1B secretion, AlphaLISA, 16 h; hits give low values; 360,000 compounds, 4.7% hits; AID 743279; activity change, % at 57.5 µM; in the data active means activity change below about -50%; inconclusive means mostly about -30% to -49%
#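 Secreted IL-1B measured by AlphaLISA bead assay after 16 h compound exposure of THP-1 cells; compounds (final up to 57.5 uM) added 1 h before LPS (250 ng/mL) and ATP (1.25 mM) stimulation; lower signal means less secretion.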
# An asterisk follows results filed as active; ? = inconclusive; · = no result given; [ ] = dose if it differs, or a comment. An excerpt weighted towards active compounds, which were near 19% of everything screened. Unless noted, the call rests on the fitted dose curve; in most records, active means well fitted curve in the direction sought with a large enough effect; inconclusive means small, poorly fitted or top-dose-only effect, or another doubt; inactive means no such curve, though single readings can be large; an effect the other way counts as inactive or inconclusive. Unless noted, on the % scale 0 is the no-effect control and ±100 the full control effect.
SMILES,HT1080NT lethal,ELG1 repair inh,TDP1 cell noCPT,DT40 TDP1 CPT,HT1080 IDH1KD tx,IL1B secr inh
CC(=O)Nc1ccc(S(=O)(=O)NCCC(=O)NCCOc2ccccc2)cc1,5%,7%,5%,-10%,4%,8
CC(C)C[C@@H]1CC2=C(C(=O)OC(C)(C)O2)[C@H](c2ccc(Cl)cc2)O1,-1%,·,18µM*,?,-7%,-9
COc1ccc(N(C(=O)Cn2nnc3ccccc32)C(C(=O)NCc2ccco2)c2ccncc2)cc1 (stereo not drawn),11%,0%,1%,-6%,0%,4
O=c1cc(CN2CCN(Cc3ccccc3)CC2)c2ccc(O)cc2o1,-2%,-14%,?,1%,-11%,31
Cc1cc(C)cc(N(CCC#N)C(=O)CSc2nc3ccccc3c(=O)[nH]2)c1,-25%,0%,?,-7%,-37%,-26
COc1ccc(CCCc2nnc(SCC(=O)Nc3nc(C)cs3)n2C)cc1C,-1%,?,26µM*,?,-20%,-5
Fc1cc(F)cc(Nc2nc(Cl)nc(NC3CCCC3)n2)c1,·,-5%,·,·,·,·
CC(C)(C)c1nc(SCC(=O)N2CCCC2)c2ccccc2n1,1%,10%,16µM*,21µM*,-1%,-18
COc1cc2c(cc1OC)C(c1cc3cccc(C)c3[nH]c1=O)N(C(=O)c1ccco1)CC2 (stereo not drawn),·,-22%,·,·,·,·
COCCn1c(=O)c(-c2ccc(F)cc2)nc2cnc(N3CCOCC3)nc21,·,·,21%,-11%,·,·
COC(=O)c1ccc(N=NN2CCCCCC2)cc1,-6%,?,2%,1%,-1%,-63*
Cc1ccc(S(=O)(=O)Cc2ccc(C(=O)N3CCN(c4cccc(C)c4C)CC3)o2)cc1,?,?,2.6µM*,1.8µM*,3.7µM*,66
CCOC(=O)c1nn(-c2cccc(OC)c2)c2nc(CC)c(C#N)c(=O)n12,-1%,-5%,3%,-4%,1%,12
CC1=CC(c2ccccc2)=NS(=O)(=O)N1,1%,?,-5%,-6%,0%,-104*
COc1ccc(NC(=O)CN(C)C(=O)c2cccc(S(=O)(=O)N3CCN(Cc4ccccc4)CC3)c2)cc1,?,6%,12µM*,18µM*,-24%,-17
CCOC(=O)c1cc(-c2ccccc2)n(CCCC(=O)Nc2cccc(C)c2)c1C,·,·,16µM*,16µM*,·,·
COc1cccc(NC(=O)CN(C)C(=O)c2ccccn2)c1,4%,?,7%,16%,0%,22
CN1C[C@@H]2[C@@H]3C(=O)N(C)C(=O)[C@@H]3[C@](C)(C1=O)N2C(=O)c1ccc(C(C)(C)C)cc1,5%,·,-15%,-11%,14%,0
COc1ccc2c(c1)c(C(=O)N/N=C/c1cccc(Br)c1)c(C)n2C,-10%,-8%,10µM*,?,-6%,0
Cc1cc(SCC(=O)c2ccccc2)n2ncc(-c3ccccc3)c2n1,21%,?,7.3µM*,?,0%,-6
CSc1ccc(C(=O)C2CCCN(C(=O)CCn3cncn3)C2)cc1 (stereo not drawn),9%,-13%,-25%,4%,17%,2
CCN(CC)C(=O)Cn1cc(SCC(=O)Nc2ccc(C)cc2)c2ccccc21,·,·,26µM*,?,·,·
CC1CCN(c2cc(N3CCC(C)CC3)c([N+](=O)[O-])cc2/C=C(\C#N)c2nn(-c3ccccc3)c(N)c2C#N)CC1,4%,-1%,-27%,?,-1%,-8
CCN(CC)CCCNC(=O)C1c2ccccc2C(=O)N(C)C1c1ccc(OC)cc1 (stereo not drawn),-5%,2%,2.3µM*,-8%,?,0
COc1cc(Cl)c(C)cc1NC(=O)c1ccccc1NC(=O)CN1CCOCC1,16%,16µM*,4.6µM*,2.6µM*,12%,22
SMILES,HT1080NT lethal,ELG1 repair inh,TDP1 cell noCPT,DT40 TDP1 CPT,HT1080 IDH1KD tx,IL1B secr inh
N#CC1=C(N)N(c2ccccc2)C(c2cccc([N+](=O)[O-])c2)C1(C#N)C#N (stereo not drawn),-1%,-21%,16µM*,?,-3%,-21
C[n+]1cccc(NC(=O)c2ccccc2)c1,22%,·,0%,-10%,7%,0
Cc1ccc(/C=N/NC(=O)c2cccs2)s1,-1%,?,-8%,-20%,1%,-4
CCN1C(=O)N[C@H](c2ccc(Br)cc2)C(C(C)=O)=C1C,2%,5%,16µM*,21µM*,3%,36
COc1ccc(C2c3c(n(C)c4ccccc34)C(=O)N2CC(=O)Nc2ccccc2Cl)cc1 (stereo not drawn),·,·,26µM*,?,·,·
CCN1CCN(c2ncnc3c2cnn3-c2ccc(Cl)cc2)CC1,-8%,?,?,?,-4%,-18
COc1cc2c(NC3CCN(C(C)C)CC3)nc(N3CCCN(C)CC3)nc2cc1OCCOCCN(C)C,·,·,14µM*,7.1µM*,·,·
COc1ccc(-c2cc(C(=O)N(C)Cc3ccc(F)cc3)c3ccccc3n2)cc1OC,-3%,·,?,23µM*,-1%,-8
COc1ccc(OC)c(NC(=O)C(C)N2c3cccc4cccc(c34)S2(=O)=O)c1 (stereo not drawn),19%,7%,-17%,2%,4%,37
COc1ccc(NC(=O)N2CCCC(C(=O)NC(C)C)C2)cc1 (stereo not drawn),0%,?,-6%,-7%,0%,-3
CC(C)(C)c1cc(N2CCOCC2)n2ncc(-c3ccc(Cl)cc3)c2n1,?,?,13µM*,?,5%,-1
O=c1[nH][nH]c2c1[C@@H](c1ccc(F)cc1)O[C@H](CCOCc1ccccc1)C2,6%,·,-18%,1%,2%,23
c1ccc(-c2ccc(-c3ccccc3)[nH]2)cc1,-21%,·,?,?,-17%,14
COc1cc(N2CCC(O)CC2)ccc1Nc1nnc(Cl)c(Nc2ccccc2S(C)(=O)=O)n1,?,·,16µM*,21µM*,-16%,36
Cc1cc2cc(C)c3nnc(SCC(=O)NCc4ccco4)n3c2cc1C,-23%,-20%,?,?,2%[9.24 µM],-66*
CCOc1ccc(N(CC(=O)NC2CC2)S(=O)(=O)c2ccc(C)cc2)cc1,18%,9%,-7%,-15%,10%,-4
Cc1cc(NC(=O)c2cn(C3CCCCC3)c(=O)c3c2c2ccccc2n3C)no1,-1%,?,23µM*,?,-3%,-3

# Screening results as filed in PubChem.
